Data from PubChem BioAssay (NCI).
Compounds without any hit were thinned out: in the full panel of roughly 83,000, 20% have a hit.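 How to read the values: 0–100, growth inhibition (40 = 60% inhibited); 0, no net growth; -100 to 0, cell death (-40 = 40% of starting cells died; -100 = all dead).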 A number with no mark means an inactive call. Active and inactive are the calls of the source. The calls were made as follows: active = growth percent below 10; inactive = the rest.

Experiments:
Assay in all cases: NCI-60 one-dose screen, 48 h (100 = growth as untreated, 0 = no growth, -100 = all killed)
Details in all cases: 10 µM
786-0 renal = tested on: 786-0 renal
MALME-3M melanoma = tested on: MALME-3M melanoma
RXF 393 renal = tested on: RXF 393 renal
UACC-257 melanoma = tested on: UACC-257 melanoma
SK-MEL-2 melanoma = tested on: SK-MEL-2 melanoma
SN12C renal = tested on: SN12C renal
TK-10 renal = tested on: TK-10 renal
ACHN renal = tested on: ACHN renal
A498 renal = tested on: A498 renal
RPMI-8226 leukemia = tested on: RPMI-8226 leukemia
OVCAR-8 ovarian = tested on: OVCAR-8 ovarian
OVCAR-4 ovarian = tested on: OVCAR-4 ovarian
SK-OV-3 ovarian = tested on: SK-OV-3 ovarian
IGROV1 ovarian = tested on: IGROV1 ovarian
OVCAR-3 ovarian = tested on: OVCAR-3 ovarian
NCI/ADR-RES ovarian = tested on: NCI/ADR-RES ovarian
T-47D breast = tested on: T-47D breast
BT-549 breast = tested on: BT-549 breast
MDA-MB-435 melanoma = tested on: MDA-MB-435 melanoma
MCF7 breast = tested on: MCF7 breast

| Compound | growth (786-0 renal) | growth (MALME-3M melanoma) | growth (RXF 393 renal) | growth (UACC-257 melanoma) | growth (SK-MEL-2 melanoma) | growth (SN12C renal) | growth (TK-10 renal) | growth (ACHN renal) | growth (A498 renal) | growth (RPMI-8226 leukemia) | growth (OVCAR-8 ovarian) | growth (OVCAR-4 ovarian) | growth (SK-OV-3 ovarian) | growth (IGROV1 ovarian) | growth (OVCAR-3 ovarian) | growth (NCI/ADR-RES ovarian) | growth (T-47D breast) | growth (BT-549 breast) | growth (MDA-MB-435 melanoma) | growth (MCF7 breast) |
| --- | --- | --- | --- | --- | --- | --- | --- | --- | --- | --- | --- | --- | --- | --- | --- | --- | --- | --- | --- | --- |
| CCC[Se]C(=O)c1ccc(C(=O)[Se]CCC)s1 | 2.15% (active) | -82.4% (active) | -41.3% (active) | -53.7% (active) | -24.1% (active) | -75% (active) | -79.8% (active) | -63.3% (active) | -64.9% (active) | -5.8% (active) | -51.1% (active) | 55.6% | -31.1% (active) | -67.3% (active) | -47.6% (active) | -53.9% (active) | 30% | -86.4% (active) | -61% (active) | -34.6% (active) |
| O=C([Se]C1C=CCCC1)c1ccc(C(=O)[Se]C2C=CCCC2)s1 (stereo not given) | -92.7% (active) | -85.7% (active) | -92% (active) | -74.7% (active) | -37.7% (active) | -81.8% (active) | -80.9% (active) | -67% (active) | 20.6% | -43.1% (active) | -97.6% (active) | -95.3% (active) | -97.5% (active) | -90.4% (active) | -92.4% (active) | -81.4% (active) | -48.1% (active) | -65.7% (active) | -61.2% (active) | -37.1% (active) |
| C#CCCCN(CCNc1ccnc2cc(Cl)ccc12)C(=O)CCC(=O)O[C@@H]1O[C@@H]2OC3(C)CC[C@H]4[C@H](C)CC[C@@H]([C@H]1C)[C@@]24OO3 | 46.9% | 20.3% | 34.3% | 29.3% | 43.9% | 36.1% | 50.1% | 29.4% | 96% | 24.9% | 17% | 41.3% | 79.3% | 41.1% | 25.7% | 16.2% | 27.9% | 37.3% | 21.2% | 14.2% |
| CC[C@]12C=CCN3CC[C@@]4(c5ccc(OC)cc5N(C)[C@H]4[C@@](O)(C(=O)OC)[C@@H]1OC(=O)CCC[P+](c1ccc(F)cc1)(c1ccc(F)cc1)c1ccc(F)cc1)[C@@H]32 | 80.9% | -32.6% (active) | -10.4% (active) | -34.3% (active) | -46.9% (active) | 16.6% | 63.9% | 101% | 101% | 24.4% | 28% | 48.6% | 54.7% | -15% (active) | 21.1% | 104% | 10.4% | -9.4% (active) | 6.69% (active) | 7.7% (active) |
| O=C(/C=C/c1ccc(F)cc1)c1nc2ccccc2n1Cc1ccc(F)cc1 | -31.5% (active) | -23.8% (active) | -67.6% (active) | 25.6% | 21.3% | 21.9% | 12.2% | -45.4% (active) | 112% | -27.1% (active) | 2.66% (active) | 56.8% | 70.4% | 14.9% | 22.9% | -42.5% (active) | 16.6% | -23.8% (active) | -37.9% (active) | 7.32% (active) |
| COc1cc(OC)c(S(=O)(=O)N(CCCl)CCCl)cc1C(=O)/C=C/c1cc(OC)c(OC)c(OC)c1 | -59.7% (active) | -15.6% (active) | -75.5% (active) | -60% (active) | -94.5% (active) | 8.6% (active) | 3.84% (active) | 2.37% (active) | -0.926% (active) | -24.3% (active) | 9.85% (active) | 23.2% | 9.62% (active) | 0.296% (active) | -3.7% (active) | 4.75% (active) | 21% | -84.7% (active) | -31.5% (active) | -39.2% (active) |
| Cc1c2oc3c(C)ccc(C(=O)N[C@@H]4C(=O)N[C@H](C(C)C)C(=O)N5CCC[C@H]5C(=O)N(C)CC(=O)N(C)[C@@H](C(C)C)C(=O)OC4C)c3nc-2c(C(=O)N[C@@H]2C(=O)N[C@H](C(C)C)C(=O)N3CC(=O)C[C@H]3C(=O)N(C)CC(=O)N(C)[C@@H](C(C)C)C(=O)OC2C)c(N)c1=O (stereo not given in full) | 19% | -14.5% (active) | -78.8% (active) | -28% (active) | -68.5% (active) | 6.6% (active) | 5.82% (active) | 2.84% (active) | -68.7% (active) | -13.1% (active) | 0.349% (active) | 21% | 7.97% (active) | 17% | 6.77% (active) | 4.49% (active) | -5% (active) | -9.76% (active) | -66.1% (active) | 1.42% (active) |
